Our source for the inhibition values is PubChem BioAssay AID1578 (Sanford-Burnham Center for Chemical Genomics, 2009).

Molecules are shown by their SMILES. In all, about 290,000 compounds went through this assay and about 3,000 (1%) were called active. The sample holds actives, similar compounds and a random draw of the others, so the mix is not that of the screen. No stated cut-off is given here; in the data, active means inhibition mostly above about 36% (no sharp cut-off); inactive means mostly below about 34%.

The assay in a line: inhibition of NOD1-driven NF-kB reporter – cell-based, luminescence, uHTS, primary screen (AID 1578).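 Further: HEK-293T reporter cells stimulated with the NOD1 agonist gamma-tri-DAP.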 To be noted: NOD1-driven NF-kB luciferase reporter cells, at 4 µM, hits give high values.
`CCOc1ccc2nc(SCC(=O)NC(=O)C(C)C)sc2c1`: the inhibition was -13.9% (inactive).
Under `Nc1nnnn1/N=C/C=C/c1ccccc1` stands 10.1% (inactive); under `COCCC(=O)N1CCC(Oc2ccc(C(=O)N3C[C@H]4CC[C@H]3C4)cc2)CC1`, -33% (inactive).
Under `CCOc1ccc(N(CC)C(=O)Cc2c(C(=O)O)n(C)c3ccccc23)cc1` stands -11.1% (inactive); under `O=C(NC12CC3CC(CC(C3)C1)C2)N1CCN(c2ccccc2)CC1`, -18% (inactive).
For `Cc1ccc(C)c(CS(=O)(=O)c2cn(CC(=O)N3CCCCC3)c3ccccc23)c1` the value was -19.4% (inactive).
In the case of `COCCC(=O)N1CCC(Oc2ccc(C(=O)N3C[C@@H](C)O[C@@H](C)C3)cc2)CC1`, the inhibition is -23.9% (inactive).
As for `CC1(C)CC(=O)/C(=C(\O)CCCN2C(=O)c3ccccc3C2=O)C(=NCCO)C1`, the inhibition is -17.2% (inactive).
For `COc1cc(N/C(=N/S(=O)(=O)c2ccccc2)c2ccccc2)ncn1` the value was 48.5% (active); for `Cc1cccc(-c2cc3c(nn2)-c2ccccc2C3=O)c1`, -99% (inactive); for `CCO[C@H]1OC(C(=O)NC2CC2)=C[C@@H](c2ccc(C(F)(F)F)cc2)[C@@H]1CCCO`, 1.4% (inactive).
For `CC(C)On1c(SCC(=O)N(C)C)nc2ccccc2c1=O` the value was -1.8% (inactive); for `Cc1ccc(Cn2nc(C)c(NC(=O)CCCn3nc([N+](=O)[O-])c(Cl)c3C)c2C)cc1`, -25.5% (inactive); for `COC(=O)C1C(=O)c2c(C)noc2CC1(C)C` (configuration not stated), 64.3% (active).
Consider `COc1ccc(NC(=O)CN2CCN(c3c(C)cccc3C)CC2)cc1`, for which the inhibition is -8.8% (inactive).
Under `CC(C)CC(=O)Nc1ncc([N+](=O)[O-])s1` stands 3.6% (inactive); under `COc1ccc(C(=O)NC2CCCc3c2cnn3-c2cccc(C)c2C)o1` (configuration not stated), 0.8% (inactive); under `Cn1ncc(Br)c1C(=O)N/N=C/c1cccc(OC2CSC2)c1`, 60.4% (active).
For `COc1ccc(Nc2nc(-c3ccc(OC)cc3)cs2)cc1` the value was -34.6% (inactive).
Consider `O=C(N/N=C/c1cccnc1)C1CCCCC1`, for which the inhibition is -16.2% (inactive).
Under `CCc1c(C)c(C#N)c2[nH]c3ccccc3n2c1=S` stands 1.4% (inactive); under `O=C1NN(c2ccccc2)C(=O)/C1=C/c1ccc(Sc2cccc3ccccc23)o1`, 74.7% (active).
Under `CCN(CC)C(=S)SC1CCCCN(C(=O)c2ccc(F)cc2)C1=O` (configuration not stated) stands -8% (inactive); under `Cc1ccc(C(=O)NS(=O)(=O)c2ccccc2)cc1`, -46.6% (inactive).
For `COc1cccc(CNC(=O)CN(C)S(=O)(=O)c2cccc3cccnc23)c1` the value was -2.3% (inactive).
In the case of `CCOc1ccc(/C=N/n2c(C)nc3ccccc3c2=O)cc1`, the inhibition is -12.3% (inactive).
For `CCOCCCNC(=O)c1ccc(N2CC3CC(C2)c2cccc(=O)n2C3)c(NC(=O)Nc2cccc(OC)c2)c1` (configuration not stated) the value was -1.7% (inactive).
